# Data reported in PubChem BioAssay AID1053133 (Broad Institute, 2014).
# “And” between values parts separate entries of the source, which are not always exact repeats. Identical values can stand only once. Hit rate of the full screen: of about 89,000 compounds, about 10 (0.01%) were called active. About 10% were inconclusive and are not listed. No stated cut-off is given here; in the data, active means activity change below about -37% (passing the limit was not always enough); inconclusive means no clear call, values can overlap the other calls; tested in A549 cells. Only a sample is shown.
# Assay: Vaccinia orthopox stage-specific inhibition, primary screen, cell-based, single point (AID 1053133)
# Settings: Vaccinia-infected cells, mCherry/Venus stage reporter fluorescence, stronger effect = lower value, concentration not given here; activity change (Venus): measured here: Venus reporter, other viral stage
SMILES,activity change (Venus),activity change (mCherry)
Cn1cnc(CCNC(=O)[C@H]2[C@H](CO)[C@H]3Cn4c(cccc4=O)[C@H]3N2C(=O)Nc2ccccc2)c1,5.32%,12% (inactive)
COc1ccc(S(=O)(=O)Nc2ccc3c(c2)C(=O)N([C@@H](C)CO)C[C@H](C)[C@H](CN(C)Cc2ccc(C(=O)O)cc2)OCCCC[C@@H](C)O3)cc1,19.1%,34.5% (inactive)
O=C(C1CCCC1)N1[C@H](CO)[C@@H]2c3ccccc3N(S(=O)(=O)c3ccccc3)C[C@@H]21,-0.835%,3.15% (inactive)
CCC(=O)N1CCC2(CC1)CN(Cc1ccc(Cl)cc1)[C@@H](CO)c1[nH]c3cc(OC)ccc3c12,3.95%,2.91% (inactive)
O=C(C[C@H]1CC[C@@H](NC(=O)c2ccc(F)cc2)[C@@H](CO)O1)NCc1ccncn1,6.42%,11.2% (inactive)
Cc1ccc(S(=O)(=O)NCC[C@@H]2CC[C@@H](NC(=O)CCN3CCCCC3)[C@@H](CO)O2)cc1,12.7%,18.4% (inactive)
Cc1ccccc1-c1ccc2c(c1)O[C@@H](CN(C)Cc1ccc(C(=O)O)cc1)[C@@H](C)CN([C@H](C)CO)S2(=O)=O,9.16% and -2.89%,13.4% (inactive) and 11.3% (inactive)
COC(=O)[C@@H]1[C@@H](CO)[C@@H]2Cn3c(ccc(C4=CCCC4)c3=O)[C@@H]2N1Cc1cncnc1,12.2%,12.2% (inactive)
C[C@H](O)C#Cc1ccc([C@@H]2[C@@H](CO)N3CCCCN(C(=O)c4ccc(F)cc4)C[C@H]23)cc1,-0.172%,24.9% (inactive)
COC(=O)C[C@H]1CC[C@H]2[C@H](COc3ccc(NC(=O)C4CC4)cc3C(=O)N2C)O1,8.69%,16.9% (inactive)
C[C@@H](NC(=O)C[C@H]1CC[C@H](NS(=O)(=O)c2cccc(F)c2)[C@H](CO)O1)c1ccccc1,2.54%,12.2% (inactive)
COc1ccc(NC(=O)N(C)C[C@@H]2OCCCC[C@H](C)Oc3ccc(NS(=O)(=O)c4cn(C)cn4)cc3C(=O)N([C@@H](C)CO)C[C@@H]2C)cc1,6.5%,16% (inactive)
CO[C@@H]1CN(C)C(=O)c2ccc(NS(=O)(=O)c3cccc(F)c3)cc2OC[C@H](C)N(C(=O)Cc2cccnc2)C[C@@H]1C,-6.63%,-1.85% (inactive)
CCCNC(=O)N1[C@H](C#N)[C@@H](c2ccccc2C2=CCCCC2)[C@@H]1CO,2.66%,-4.44% (inactive)
O=C(C[C@H]1CC[C@H](NC(=O)c2ccc(F)cc2)[C@@H](CO)O1)NCCc1ccncc1,-8.31%,6.53% (inactive)
CC(=O)N(C)C[C@@H]1Oc2cc(C#Cc3ccccc3F)ccc2S(=O)(=O)N([C@@H](C)CO)C[C@@H]1C,-24.5%,-31.1% (inactive)
CCCNC(=O)N[C@H]1C=C[C@@H](CC(=O)NC2CCCCC2)O[C@H]1CO,-1.05%,-4.3% (inactive)
CS(=O)(=O)Nc1ccc2c(c1)[C@H]1C[C@@H](CC(=O)N3CCOCC3)O[C@@H](CO)[C@H]1O2,11.4%,11% (inactive)
CC(C)NC(=O)N1[C@H](CO)[C@H](c2ccccc2)C12CN(C(=O)Cc1ccccc1)C2,4.09%,-7.19% (inactive)
COc1ccc2c3c([nH]c2c1)[C@@H](CO)N(C(=O)NC(C)C)CC31CCN(C(=O)c2ccccn2)CC1,4.18%,12.8% (inactive)
O=C(N[C@H]1CC[C@@H](CCn2cc(Cc3ccccc3)nn2)O[C@H]1CO)c1cnccn1,-8.51%,6.03% (inactive)
COc1ccc(-c2ccccc2[C@@H]2[C@@H](C#N)N(C(=O)NC3CCCC3)[C@H]2CO)cc1,-17.8%,-22.2% (inactive)
C[C@@H]1CN([C@H](C)CO)C(=O)c2cc(NC(=O)Nc3ccc(F)cc3)ccc2O[C@@H](C)CCCCO[C@@H]1CN(C)S(=O)(=O)c1cn(C)cn1,23.4%,41.6% (inactive)
CCN1[C@@H]2Cn3c(ccc(-c4cccc(OC)c4)c3=O)[C@H]1[C@@H](C(=O)N(C)C)[C@@H]2CO,15.1%,20% (inactive)
CO[C@H]1CN(C)C(=O)c2ccc(NC(=O)C3CCOCC3)cc2OC[C@H](C)NC[C@H]1C,1.25%,-0.453% (inactive)
CN1c2ccc(C#Cc3cccnc3)cc2[C@H]2[C@H](CCN2S(=O)(=O)c2ccccc2)[C@@H]1CO,-9.21%,-5.16% (inactive)

SMILES,activity change (Venus),activity change (mCherry)
C[C@H](O)C#Cc1cnc2c(c1)C(=O)N([C@@H](C)CO)C[C@@H](C)[C@@H](CN(C)C(=O)Cc1ccccn1)O2,10.7%,17.6% (inactive)
O=C(C[C@H]1CC[C@H](NC(=O)CCN2CCCCC2)[C@@H](CO)O1)Nc1ccccc1,15.9%,7.83% (inactive)
O=C(NCC[C@H]1CC[C@@H](NS(=O)(=O)c2cccc(Cl)c2)[C@@H](CO)O1)c1cnccn1,-5.45%,-13.7% (inactive)
C[C@H](CO)N1C[C@H](C)[C@@H](CN(C)Cc2ccc(Oc3ccccc3)cc2)Oc2cc(-c3ccncc3)ccc2S1(=O)=O,1.19%,4.26% (inactive)
CO[C@@H]1CC[C@H]2CCN(C)C(=O)C[C@@H](c3ccccc3)CN(C)C(=O)c3cc(C#N)ccc3OC[C@@H]1O2,-9.45%,-7.23% (inactive)
O=C(C[C@@H]1CC[C@H]2[C@@H](COC[C@H](O)CN2C(=O)Nc2ccccc2)O1)NCc1ccccc1F,9.72%,7.54% (inactive)
COc1cccc(S(=O)(=O)N2C[C@@H]3N[C@H](C2)C3c2ccc(-c3cccc(C(=O)N(C)C)c3)cc2)c1 (some centres not stated),-11.2%,-13.4% (inactive)
CCCC(=O)N1CC2(CCN(C(=O)C3CC3)CC2)c2c(n(C)c3cc(OC)ccc23)[C@H]1CO,-6.7%,-2.69% (inactive)
COCC(=O)Nc1ccc2c(c1)OC[C@@H](C)N(Cc1ccccn1)C[C@H](C)[C@@H](OC)CN(C)C2=O,15.4%,16.4% (inactive)
C/C=C/c1ccc(C2[C@H]3CNC[C@@H]2N3C(=O)Nc2ccc(F)cc2)cc1 (some centres not stated),2.48% and -0.546%,0.263% (inactive) and -2.6% (inactive)
COc1ccc2c3c([nH]c2c1)[C@H](CO)N(C(=O)CN1CCOCC1)CC31CN(C(C)=O)C1,24.1%,42.6% (inactive)
C[C@@H]1CCCCO[C@@H](CN(C)C(=O)Cc2ccccc2)[C@H](C)CN([C@H](C)CO)C(=O)c2cc(NC(=O)Cc3ccccc3)ccc2O1,-23.2%,-29.2% (inactive)
CN(C)C(=O)c1ccc(-c2ccc([C@H]3[C@H](CO)N4C(=O)CN(C(=O)C5CCCC5)C[C@@H]34)cc2)cc1,3.62%,4.76% (inactive)
CO[C@H]1CC[C@H]2CCN(C)C(=O)C[C@@H](c3ccccc3)CN(C)C(=O)c3cccc(C#N)c3OC[C@@H]1O2,36.7%,37.9% (inactive)
COc1ccccc1CNC(=O)C[C@H]1CC[C@@H](NC(=O)CN(C)C)[C@@H](CO)O1,17.1%,6.13% (inactive)
COCC#Cc1ccc([C@H]2[C@@H](CO)N3C(=O)CN(C(=O)C4CCCC4)C[C@@H]23)cc1,10.7%,14.5% (inactive)
CO[C@@H]1CN(C)C(=O)c2cc(NS(=O)(=O)Cc3ccccc3)ccc2OC[C@H](C)NC[C@H]1C,3.49%,-2.28% (inactive)
COc1ccc(NC(=O)N(C)C[C@H]2OCCCC[C@@H](C)Oc3ccc(NS(=O)(=O)c4ccc(F)cc4)cc3C(=O)N([C@H](C)CO)C[C@H]2C)cc1,-16.7%,-18% (inactive)
O=C(C[C@@H]1CC[C@@H]2[C@H](COC[C@@H](O)CN2S(=O)(=O)c2cccc(Cl)c2)O1)N1CCOCC1,10.1%,21.4% (inactive)
O=C(C[C@@H]1CC[C@@H]2[C@H](COC[C@@H](O)CN2Cc2ccc(Cl)cc2)O1)NCc1ccccc1Cl,-11.5%,-7.35% (inactive)
O=C(C[C@@H]1CC[C@@H]2[C@H](COC[C@H](O)CN2S(=O)(=O)c2ccccc2)O1)N[C@H]1CCN(Cc2ccccc2)C1,-6.28%,-10.6% (inactive)
COc1cccc(NC(=O)Nc2ccc3c(c2)C(=O)N(C)C[C@H](OC)[C@@H](C)CN[C@@H](C)CO3)c1,13.8%,1.34% (inactive)
CCC(=O)Nc1ccc2c(c1)OC[C@@H](C)N(Cc1ccccc1OC)C[C@H](C)[C@H](OC)CN(C)C2=O,-6.3%,-3.87% (inactive)
COc1ccccc1-c1ccc([C@H]2[C@@H](CO)N(CC3CC3)C23CN(S(C)(=O)=O)C3)cc1,0.302%,-10.8% (inactive)
O=C(Nc1ccccc1F)N1CC(=O)N2[C@H](CO)[C@H](c3ccc(C#CC4CC4)cc3)[C@@H]2C1,-0.75%,-2.67% (inactive)
